Results from PubChem BioAssay AID1159580 (chemical genetic matrix, 2015).
About 2,000 (36%) of roughly 5,500 compounds were called active. Inconclusive results (about 18%) are left out. Cut-off read from the data, not from the text of the source: active = normalized growth mostly below about 0.91 (no sharp cut-off); inconclusive = no clear call, values can overlap the other calls; inactive = mostly above about 0.92. This is one part of the list.

Test: chemical genetic growth profiling, strain panel (AID 1159580);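 note: tested at 20 µM; growth read once vehicle control cultures reached saturation at 30 °C; 1 = growth at the plate median or of vehicle wells; lower values mean less growth of the strain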
Conditions: S. cerevisiae deletion strains, growth OD
[1] = locus YHR030C, strain SLT2, hits give low values
[2] = locus YHR079C, strain IRE1, hits give low values
[3] = locus YJL095W, strain BCK1, hits give low values
[4] = locus YJR066W, strain TOR1, hits give low values
[5] = locus YLR113W, strain HOG1, hits give low values
[6] = locus YNL183C, strain NPR1, hits give low values
[7] = locus YOR231W, strain MKK1, hits give low values
[8] = locus YPL256C, strain CLN2, hits give low values

Measured: normalized growth

CO/N=C(/C(=O)NC1C(=O)N2C(C(=O)OCOC(=O)C(C)(C)C)=C(/C=C\c3scnc3C)CSC12)c1csc(N)n1 (centres undefined)
inactive: locus YAL021C, strain ccr4, hits give low values 0.974 | locus YAL026C, strain drs2, hits give low values 1.01 | locus YAL030W, strain snc1, hits give low values 0.992 | locus YBL061C, strain skt5, hits give low values 1 | locus YBR009C, strain hhf1, hits give low values 0.98 | locus YBR023C, strain chs3, hits give low values 1 | locus YBR171W, strain sec66, hits give low values 1 | locus YBR231C, strain swc5, hits give low values 0.965 | locus YBR279W, strain paf1, hits give low values 1 | locus YCL011C, strain gbp2, hits give low values 1 | locus YCL016C, strain dcc1, hits give low values 1 | locus YCL069W, strain vba3, hits give low values 0.999 | locus YCR088W, strain abp1, hits give low values 0.999 | locus YDL005C, strain med2, hits give low values 0.999 | locus YDL040C, strain nat1, hits give low values 1 | locus YDR001C, strain nth1, hits give low values 1.01 | locus YDR069C, strain doa4, hits give low values 1.01 | locus YDR137W, strain rgp1, hits give low values 1.03 | locus YDR159W, strain sac3, hits give low values 0.902 | locus YDR195W, strain ref2 0.96 | locus YDR297W, strain sur2, hits give low values 1.01 | locus YDR334W, strain swr1, hits give low values 0.989 | locus YDR335W, strain msn5, hits give low values 1.01 | locus YDR392W, strain spt3, hits give low values 0.906 | locus YEL003W, strain gim4, hits give low values 0.995 | locus YEL037C, strain rad23, hits give low values 0.988 | locus YEL061C, strain CIN8 (second series), hits give low values 0.985 | locus YER015W, strain faa2, hits give low values 0.988 | locus YER016W, strain bim1, hits give low values 1.03 | locus YER111C, strain swi4, hits give low values 0.986 | locus YER155C, strain BEM2 (second series), hits give low values 0.875 | locus YFR010W, strain ubp6, hits give low values 0.998 | locus YGL167C, strain pmr1, hits give low values 1 | locus YGL173C, strain kem1, hits give low values 1 | locus YGL227W, strain vid30, hits give low values 1.03 | locus YGL240W, strain doc1, hits give low values 0.976 | locus YGL253W, strain hxk2, hits give low values 1.01 | locus YHR013C, strain ard1, hits give low values 1 | locus YHR027C, strain rpn1, hits give low values 1 | [1] 1.05 | [2] 1.04 | locus YHR142W, strain chs7, hits give low values 1.02 | locus YJL092W, strain hpr5, hits give low values 0.995 | locus YJL095W, strain BCK1 (second series), hits give low values 0.994 | [3] 1.01 | locus YJL115W, strain asf1, hits give low values 1 | locus YJL129C, strain trk1, hits give low values 1.01 | locus YJL154C, strain vps35, hits give low values 0.996 | locus YJL164C, strain tpk1, hits give low values 0.989 | locus YJL166W, strain qcr8, hits give low values 1 | locus YJL187C, strain SWE1, hits give low values 1 | [4] 1.01 | locus YKL160W, strain elf1, hits give low values 1 | locus YKR026C, strain gcn3, hits give low values 0.994 | locus YKR091W, strain srl3, hits give low values 0.993 | locus YLL001W, strain dnm1, hits give low values 0.953 | locus YLL026W, hits give low values 0.996 | locus YLL041C, strain sdh2, hits give low values 0.997 | locus YLR027C, strain aat2, hits give low values 1 | [5] 0.962 | locus YLR221C, strain rsa3, hits give low values 0.994 | locus YLR258W, strain gsy2, hits give low values 1.01 | locus YLR262C, strain YPT6 (second series), hits give low values 0.992 | locus YLR320W, strain mms22, hits give low values 0.955 | locus YLR342W, strain FKS1, hits give low values 1.01 | locus YLR357W, strain rsc2, hits give low values 0.942 | locus YLR370C, strain arc18, hits give low values 0.991 | locus YLR384C, strain iki3, hits give low values 1.02 | locus YML120C, strain ndi1, hits give low values 0.995 | locus YMR058W, strain fet3, hits give low values 0.991 | locus YMR125W, strain sto1, hits give low values 0.981 | locus YMR129W, hits give low values 0.992 | locus YMR205C, strain PFK2, hits give low values 0.99 | locus YMR231W, strain pep5, hits give low values 0.994 | locus YNL071W, strain lat1, hits give low values 0.999 | [6] 0.981 | locus YNL209W, strain ssb2, hits give low values 1.01 | locus YNL248C, strain rpa49, hits give low values 1.01 | locus YNL322C, strain KRE1 (second series), hits give low values 0.984 | locus YNR049C, strain mso1, hits give low values 0.991 | locus YOR001W, strain rrp6, hits give low values 0.973 | locus YOR070C, strain gyp1, hits give low values 1 | locus YOR080W, strain dia2, hits give low values 0.996 | locus YOR083W, strain WHI5, hits give low values 0.95 | locus YOR106W, strain vam3, hits give low values 1.01 | [7] 1.01 | locus YOR265W, strain rbl2, hits give low values 0.998 | locus YOR270C, strain vph1, hits give low values 1.04 | locus YOR290C, strain snf2, hits give low values 1.01 | locus YPL051W, strain arl3, hits give low values 1.01 | locus YPL078C, strain atp4, hits give low values 0.998 | locus YPL106C, strain sse1, hits give low values 1.01 | locus YPL240C, strain hsp82, hits give low values 1 | [8] 1.03

Cc1cc2nc3c(Cl)c(O)c4ccccc4c3nc2cc1C
active: locus YDR477W, strain SNF1, hits give low values 0.634 | [1] 0.55 | locus YKL048C, strain ELM1, hits give low values 0.737 | locus YLR133W, strain CKI1, hits give low values 0.679 | locus YMR205C, strain PFK2 (second series), hits give low values 0.726 | locus YNL020C, strain ARK1, hits give low values 0.617 | locus YOR061W, strain CKA2, hits give low values 0.43 | locus YPL031C, strain PHO85, hits give low values 0.643 | locus YPL204W, strain HRR25, hits give low values 0.646
inactive: locus YAR019C, strain CDC15, hits give low values 0.966 | locus YBL105C, strain PKC1, hits give low values 0.961 | locus YBR135W, strain CKS1, hits give low values 0.949 | locus YBR136W, strain MEC1, hits give low values 0.965 | locus YBR160W, strain CDC28, hits give low values 0.96 | locus YDL017W, strain CDC7, hits give low values 0.965 | locus YDL028C, strain MPS1, hits give low values 0.959 | locus YDL101C, strain DUN1, hits give low values 0.981 | locus YDL108W, strain KIN28, hits give low values 0.954 | locus YDL132W, strain cdc53, hits give low values 0.966 | locus YDL214C, strain PRR2, hits give low values 0.818 | locus YDR052C, strain DBF4, hits give low values 0.953 | locus YDR054C, strain cdc34, hits give low values 0.965 | locus YDR226W, strain ADK1, hits give low values 0.949 | locus YER123W, strain YCK3, hits give low values 0.766 | locus YER133W, strain GLC7, hits give low values 0.87 | locus YFL009W, strain cdc4, hits give low values 0.969 | locus YFL029C, strain CAK1, hits give low values 0.946 | locus YFR003C, strain YPI1, hits give low values 0.962 | locus YFR019W, strain FAB1, hits give low values 0.887 | locus YFR028C, strain CDC14, hits give low values 0.958 | locus YGR040W, strain KSS1, hits give low values 0.724 | locus YGR052W, strain FMP48, hits give low values 0.722 | locus YGR092W, strain DBF2, hits give low values 0.487 | [2] 0.805 | locus YHR082C, strain KSP1, hits give low values 0.737 | locus YHR205W, strain SCH9, hits give low values 0.666 | locus YIL147C, strain SLN1, hits give low values 0.958 | [3] 0.749 | locus YJL128C, strain PBS2, hits give low values 0.944 | locus YJL157C, strain FAR1, hits give low values 0.778 | locus YJR016C, strain ILV3, hits give low values 0.955 | locus YJR066W, strain TOR1 (second series), hits give low values 0.64 | [4] 0.559 | locus YKL067W, strain YNK1, hits give low values 0.786 | locus YKL101W, strain HSL1, hits give low values 0.829 | locus YKL193C, strain SDS22, hits give low values 0.972 | locus YKL203C, strain TOR2, hits give low values 0.766 | [5] 0.877 | locus YLR403W, strain SFP1, hits give low values 0.663 | locus YML070W, strain DAK1, hits give low values 0.852 | locus YMR001C, strain CDC5, hits give low values 0.959 | locus YMR277W, strain FCP1, hits give low values 0.961 | locus YNL006W, strain LST8, hits give low values 0.974 | locus YNL161W, strain CBK1, hits give low values 0.971 | [6] 0.739 | locus YNL207W, strain RIO2, hits give low values 0.961 | locus YNL222W, strain SSU72, hits give low values 0.955 | locus YOL078W, strain AVO1, hits give low values 0.962 | locus YOL136C, strain PFK27, hits give low values 0.838 | locus YOR119C, strain RIO1, hits give low values 0.831 | [7] 0.829 | locus YOR329C, strain SCD5, hits give low values 0.97 | locus YPL153C, strain RAD53, hits give low values 0.68 | locus YPL209C, strain IPL1, hits give low values 0.976 | [8] 0.869 | locus YPR025C, strain CCL1, hits give low values 0.957 | locus YPR106W, strain ISR1, hits give low values 1.01 | locus YPR111W, strain DBF20, hits give low values 0.976 | strain NNK1, hits give low values 0.966 | strain TSCII, hits give low values 0.963
